Assay results taken from PubChem BioAssay AID1159580 (chemical genetic matrix, 2015).
In all, about 5,500 compounds went through this assay and about 2,000 (36%) were called active. Another 18% or so got no clear call; they are omitted. Cut-off read from the data, not from the text of the source: active = normalized growth mostly below about 0.91 (no sharp cut-off); inconclusive = no clear call, values can overlap the other calls; inactive = mostly above about 0.92. Some of the results follow.

Test: chemical genetic growth profiling, strain panel (AID 1159580);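 note: tested at 20 µM; growth read once vehicle control cultures reached saturation at 30 °C; 1 = growth at the plate median or of vehicle wells; lower values mean less growth of the strain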
Settings: S. cerevisiae deletion strains, growth OD

Measured: normalized growth

CC(=O)OC1CCC2(O)CC1(C)CCC1C2CC1(C)C (stereo not given)
inactive: locus YAL021C, strain ccr4, hits give low values 1 | locus YAL026C, strain drs2, hits give low values 1.05 | locus YAL030W, strain snc1, hits give low values 1.02 | locus YBL061C, strain skt5, hits give low values 1.02 | locus YBR009C, strain hhf1, hits give low values 1.03 | locus YBR021W, strain FUR4, hits give low values 1 | locus YBR023C, strain chs3, hits give low values 1.02 | locus YBR171W, strain sec66, hits give low values 1.03 | locus YBR229C, strain ROT2, hits give low values 0.949 | locus YBR231C, strain swc5, hits give low values 1.05 | locus YBR279W, strain paf1, hits give low values 1.01 | locus YCL011C, strain gbp2, hits give low values 1.03 | locus YCL016C, strain dcc1, hits give low values 1.02 | locus YCL029C, strain bik1, hits give low values 0.974 | locus YCL061C, strain MRC1, hits give low values 1.02 | locus YCL069W, strain vba3, hits give low values 1.03 | locus YCR088W, strain abp1, hits give low values 1.02 | locus YDL005C, strain med2, hits give low values 1.02 | locus YDL035C, strain GPR1, hits give low values 0.958 | locus YDL040C, strain nat1, hits give low values 1.02 | locus YDL074C, strain BRE1, hits give low values 0.989 | locus YDL101C, strain DUN1, hits give low values 0.992 | locus YDL185W, strain tfp1, hits give low values 0.968 | locus YDL192W, strain arf1, hits give low values 0.981 | locus YDR001C, strain nth1, hits give low values 1.02 | locus YDR069C, strain doa4, hits give low values 1.03 | locus YDR101C, strain arx1, hits give low values 0.973 | locus YDR137W, strain rgp1, hits give low values 0.988 | locus YDR159W, strain sac3, hits give low values 1.06 | locus YDR162C, strain NBP2, hits give low values 0.938 | locus YDR195W, strain ref2 1.01 | locus YDR297W, strain sur2, hits give low values 1.01 | locus YDR318W, strain mcm21, hits give low values 0.977 | locus YDR334W, strain swr1, hits give low values 1.03 | locus YDR335W, strain msn5, hits give low values 1.04 | locus YDR388W, hits give low values 0.965 | locus YDR392W, strain spt3, hits give low values 0.955 | locus YDR502C, strain sam2, hits give low values 1.02 | locus YEL003W, strain gim4, hits give low values 1.04 | locus YEL037C, strain rad23, hits give low values 1.02 | locus YEL061C, strain CIN8 (second series), hits give low values 1.03 | locus YER015W, strain faa2, hits give low values 1.02 | locus YER016W, strain bim1, hits give low values 1.03 | locus YER110C, hits give low values 0.973 | locus YER111C, strain swi4, hits give low values 1.02 | locus YER155C, strain BEM2 (second series), hits give low values 1.05 | locus YER155C, strain BEM2, hits give low values 0.982 | locus YER167W, strain BCK2, hits give low values 0.975 | locus YFR010W, strain ubp6, hits give low values 1.04 | locus YGL078C, strain dbp3, hits give low values 1.02 | locus YGL086W, strain mad1, hits give low values 0.996 | locus YGL167C, strain pmr1, hits give low values 1.02 | locus YGL173C, strain kem1, hits give low values 1.04 | locus YGL227W, strain vid30, hits give low values 1.03 | locus YGL240W, strain doc1, hits give low values 1.03 | locus YGL248W, strain PDE1, hits give low values 1.01 | locus YGL253W, strain hxk2, hits give low values 1.07 | locus YGR135W, strain pre9, hits give low values 1.07 | locus YGR229C, strain SMI1, hits give low values 0.914 | locus YGR252W, strain gcn5, hits give low values 1.05 | locus YHR013C, strain ard1, hits give low values 1.03 | locus YHR027C, strain rpn1, hits give low values 1.02 | locus YHR079C, strain IRE1 (second series), hits give low values 0.982 | locus YHR094C, strain hxt1, hits give low values 0.976 | locus YHR129C, strain ARP1, hits give low values 0.988 | locus YHR142W, strain chs7, hits give low values 1.03 | locus YHR200W, strain rpn10, hits give low values 0.999 | locus YIL066C, strain RNR3, hits give low values 0.961 | locus YIL073C, strain SPO22, hits give low values 1.03 | locus YIL125W, strain kgd1, hits give low values 0.986 | locus YIR030C, strain dcg1, hits give low values 0.972 | locus YJL092W, strain hpr5, hits give low values 1.03 | locus YJL095W, strain BCK1 (second series), hits give low values 1.04 | locus YJL095W, strain BCK1, hits give low values 1.02 | locus YJL115W, strain asf1, hits give low values 1.01 | locus YJL129C, strain trk1, hits give low values 1.01 | locus YJL134W, strain LCB3, hits give low values 0.974 | locus YJL154C, strain vps35, hits give low values 1.03 | locus YJL164C, strain tpk1, hits give low values 1 | locus YJL166W, strain qcr8, hits give low values 1.03 | locus YJL168C, strain set2, hits give low values 0.991 | locus YJL187C, strain SWE1 (second series), hits give low values 1.01 | locus YJL187C, strain SWE1, hits give low values 1.03 | locus YKL009W, strain mrt4, hits give low values 0.976 | locus YKL068W, hits give low values 0.984 | locus YKL085W, strain MDH1 (second series), hits give low values 0.979 | locus YKL085W, strain MDH1, hits give low values 0.979 | locus YKL160W, strain elf1, hits give low values 1.01 | locus YKL190W, strain CNB1, hits give low values 0.981 | locus YKR001C, strain vps1, hits give low values 0.977 | locus YKR026C, strain gcn3, hits give low values 1.03 | locus YKR091W, strain srl3, hits give low values 1.02 | locus YLL001W, strain dnm1, hits give low values 1 | locus YLL026W, hits give low values 1.01 | locus YLL041C, strain sdh2, hits give low values 1.02 | locus YLR027C, strain aat2, hits give low values 1.05 | locus YLR039C, strain RIC1, hits give low values 0.945 | locus YLR058C, strain SHM2, hits give low values 0.978 | locus YLR102C, strain apc9, hits give low values 0.996 | locus YLR221C, strain rsa3, hits give low values 1.05 | locus YLR258W, strain gsy2, hits give low values 1.04 | locus YLR262C, strain YPT6 (second series), hits give low values 1.03 | locus YLR268W, strain sec22, hits give low values 0.943 | locus YLR320W, strain mms22, hits give low values 1.05 | locus YLR330W, strain CHS5, hits give low values 0.987 | locus YLR342W, strain FKS1 (second series), hits give low values 0.97 | locus YLR342W, strain FKS1, hits give low values 1.02 | locus YLR357W, strain rsc2, hits give low values 1.03 | locus YLR370C, strain arc18, hits give low values 1.02 | locus YLR371W, strain rom2, hits give low values 1.02 | locus YLR384C, strain iki3, hits give low values 1.01 | locus YLR418C, strain cdc73, hits give low values 1.04 | locus YML016C, strain PPZ1, hits give low values 0.974 | locus YML032C, strain rad52, hits give low values 0.985 | locus YML120C, strain ndi1, hits give low values 0.999 | locus YML124C, strain tub3, hits give low values 0.982 | locus YMR058W, strain fet3, hits give low values 1.04 | locus YMR078C, strain ctf18, hits give low values 0.997 | locus YMR125W, strain sto1, hits give low values 0.998 | locus YMR129W, hits give low values 1.02 | locus YMR205C, strain PFK2, hits give low values 1.04 | locus YMR223W, strain ubp8, hits give low values 1.02 | locus YMR231W, strain pep5, hits give low values 1.02 | locus YMR263W, strain SAP30, hits give low values 0.984 | locus YMR307W, strain GAS1, hits give low values 0.926 | locus YNL067W, strain RPL9B, hits give low values 1.01 | locus YNL071W, strain lat1, hits give low values 1.03 | locus YNL209W, strain ssb2, hits give low values 1.01 | locus YNL233W, strain BNI4, hits give low values 1.05 | locus YNL248C, strain rpa49, hits give low values 1.03 | locus YNL250W, strain rad50, hits give low values 0.956 | locus YNL271C, strain bni1, hits give low values 0.991 | locus YNL298W, strain CLA4, hits give low values 0.967 | locus YNL307C, strain MCK1, hits give low values 1.01 | locus YNL322C, strain KRE1 (second series), hits give low values 1.01 | locus YNR049C, strain mso1, hits give low values 1.05 | locus YNR052C, strain pop2, hits give low values 1.04 | locus YOL006C, strain TOP1, hits give low values 0.973 | locus YOL012C, strain htz1 0.722 | locus YOL147C, strain pex11, hits give low values 0.985 | locus YOR001W, strain rrp6, hits give low values 1.06 | locus YOR061W, strain CKA2, hits give low values 0.957 | locus YOR069W, strain VPS5, hits give low values 0.983 | locus YOR070C, strain gyp1, hits give low values 1.03 | locus YOR080W, strain dia2, hits give low values 1.02 | locus YOR083W, strain WHI5, hits give low values 1.06 | locus YOR106W, strain vam3, hits give low values 1.02 | locus YOR136W, strain idh2, hits give low values 0.992 | locus YOR144C, strain elg1, hits give low values 0.988 | locus YOR184W, strain ser1, hits give low values 0.909 | locus YOR265W, strain rbl2, hits give low values 1.02 | locus YOR270C, strain vph1, hits give low values 1.13 | locus YOR290C, strain snf2, hits give low values 1.03 | locus YOR316C, strain cot1, hits give low values 0.992 | locus YPL051W, strain arl3, hits give low values 1.01 | locus YPL055C, strain LGE1, hits give low values 0.932 | locus YPL078C, strain atp4, hits give low values 1 | locus YPL106C, strain sse1, hits give low values 0.991 | locus YPL240C, strain hsp82, hits give low values 1.02 | locus YPL241C, strain CIN2, hits give low values 0.997 | locus YPR119W, strain clb2, hits give low values 0.989 | locus YPR141C, strain kar3, hits give low values 0.977 | locus YPR163C, strain tif3, hits give low values 0.989 | locus YPR167C, strain met16, hits give low values 0.993 | strain wtn01, hits give low values 0.958
